From PubChem BioAssay (NCI) come the findings set out here.

About 79,000 compounds went through this panel and 15% of them were active in at least one assay; those are over-represented in the sample as a whole. A number with no mark means an inactive call. Activity calls are given as the source filed them. Cut-off read from the data, not from the text of the source: active = growth inhibition above about 70%; inactive = the rest.

This assay is described as follows: NCI Yeast Anticancer Drug Screen. Data for the mec2-1 strain (AID 157). To be noted: S. cerevisiae mec2-1 strain, hits give high values. The protocol:
Growth inhibition of yeast strains with defined genetic alterations is measured as a screen for potential anti-cancer activity. Selected strains with alterations in DNA damage repair or cell cycle control were exposed to compounds and growth inhibition was measured relative to vehicle treated controls. The strain used in this assay is mec2-1

The mark [1] stands for this setting: at 5.0 µM (retest, dose inferred, filed as 0.5).
The mark [2] stands for this setting: at 50.0 µM (retest, dose inferred, filed as 5.0).

As to `O=C1C(C(O)(C(F)(F)F)C(F)(F)F)CCC1C(O)(C(F)(F)F)C(F)(F)F` (stereo not given), the growth inhibition (at 1.2 µM) was 7%; the growth inhibition (at 3.7 µM) was 8%; the growth inhibition under setting [1] was 9%; the growth inhibition (at 11.0 µM) was 10%; the growth inhibition (at 33.0 µM) is 20%; the growth inhibition under setting [2] was 26%. Further, the growth inhibition is 42.6% (at 50.0 µM) and 32% (at 100.0 µM).

For the molecule `c1cc(Nc2ccc3c(c2)OCO3)c2cc(C3CCCCC3)ccc2n1`, the growth inhibition by setting is: (at 1.2 µM) -3%; (at 3.7 µM) -2%; under setting [1], -8%; (at 11.0 µM) -4%; (at 33.0 µM) -2%; under setting [2], 23%. Besides, the growth inhibition is 99.5% (active) (at 50.0 µM) and 72% (active) (at 100.0 µM).

Consider `CCOc1ccccc1N1C(=O)CC(Sc2ccccc2N)C1=O` (stereo not given), for which the growth inhibition (at 1.2 µM) was 2%; the growth inhibition (at 3.7 µM) is 10%; the growth inhibition under setting [1] was 57%; the growth inhibition (at 11.0 µM) is -9%; the growth inhibition (at 33.0 µM) is 0%; the growth inhibition under setting [2] was 85% (active). Further, the growth inhibition is -12.4% (at 50.0 µM) and -19% (at 100.0 µM).

For `Cc1cccc[c]1[Sn]([Cl])([S]/C(C#N)=N/N=C/c1ccc(N(C)C)cc1)[c]1ccccc1C`, the growth inhibition is, setting by setting: (at 1.2 µM) 2%; (at 3.7 µM) -1%; under setting [1], 9%; (at 11.0 µM) 8%; (at 33.0 µM) 51%; under setting [2], 90% (active). The growth inhibition is 98.2% (active) (at 50.0 µM) and 93% (active) (at 100.0 µM).

As to `C[Si](C)(C)Cc1ccccc1C(=O)O`, the growth inhibition is 4% (at 1.2 µM); 4% (at 3.7 µM); 8% under setting [1]; 8% (at 11.0 µM); 29% (at 33.0 µM); 86% (active) under setting [2]. Also, the growth inhibition by setting is: (at 50.0 µM) 97% (active); (at 100.0 µM) 98% (active).
